The panel holds about 83,000 compounds, 20% with a hit somewhere; the sample as a whole holds those more often.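 Note: values are percent growth. 100 is the growth of untreated cells, values between 100 and 0 indicate rising inhibition; between -100 and 0 indicates cell death.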 Calls of active or inactive are those of the source. The calls were made as follows: active = growth percent below 10; inactive = the rest.

From PubChem BioAssay (NCI) come the findings set out here.

This experiment deals with U251 CNS. The experiment in a line: NCI-60 one-dose screen, 48 h (100 = growth as untreated, 0 = no growth, -100 = all killed). The settings on record: 10 µM unless noted.
As to `N#CCCN1C(=O)CCC1C(=O)O` (centres undefined), the growth is 101% (inactive). The value for `Cc1c(-c2ccc(C3CCCCC3)cc2)nc2ccc(F)cc2c1C(=O)O` was 44.2% (inactive). With `O=C(OCc1ccccc1)n1nnc2ccccc21` the figure was 99.2% (inactive). With `CCOC(=O)Nc1nccs1` the figure was 98.9% (inactive); with `CCC(/C=C\C(C)=O)CC`, 96.6% (inactive). `OCC(O)COc1ccc(Cl)cc1Cl` (centres undefined): the growth is 89.3% (inactive). The value for `CSc1nsc(N)n1` was 94.9% (inactive). With `CC(=O)Nc1ncc(S(=O)(=O)c2ccc([N+](=O)[O-])cc2)s1` the figure was 108% (inactive). The value for `Cc1ccc(N2C(=O)c3cccc4c(N)c(S(=O)(=O)O)cc(c34)C2=O)cc1` was 96.7% (inactive). Consider `Oc1cccnc1CN1CCCC1`, for which the growth was 94.8% (inactive). As to `CC(C)c1ccc(C(=O)OCCCl)cc1`, the growth is 101% (inactive). The value for `CCOP(=O)(OCC)/C(=C\N1C(=O)CC(=O)NC1=S)C(=O)OC` was 94.7% (inactive). The value for `Cc1cc2c(C(C)C)c(O)c(O)c(C=Nc3ccccc3[N+](=O)[O-])c2c(O)c1-c1c(C)cc2c(C(C)C)c(O)c(O)c(C=Nc3ccccc3[N+](=O)[O-])c2c1O` was 54.2% (inactive); that for `COc1ccc(/C=N/NC(=O)COCC(=O)N/N=C/c2ccc(OC)cc2)cc1` was 96.2% (inactive); that for `CCOC(=O)CSCCC#N` was 105% (inactive). With `CCCCCCCCNC(=O)C(C)C` the figure was 101% (inactive); with `C1=NCCc2ccccc21`, 92.9% (inactive); with `O=[N+]([O-])c1ccc(-c2nc(N(CCO)CCO)c3ccccc3n2)o1`, 7.6% (active). `Cc1cc(CO)c(O)c(CO)c1`: the growth was 98.8% (inactive).
